From ChEMBL document CHEMBL1961873, “Compounds: GSK PKIS; Assays: Nanosyn kinase panel” (2012) come the findings set out here.

As usually defined, the inhibition is the relative decrease from the control value, in per cent.
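Note: reported values are averaged percent inhibition figures against human IKKε.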

This experiment concerns the target T1, Inhibitor of nuclear factor kappa-B kinase subunit epsilon (Homo sapiens) (UniProt Q14164).
T1 sequence (whole entry): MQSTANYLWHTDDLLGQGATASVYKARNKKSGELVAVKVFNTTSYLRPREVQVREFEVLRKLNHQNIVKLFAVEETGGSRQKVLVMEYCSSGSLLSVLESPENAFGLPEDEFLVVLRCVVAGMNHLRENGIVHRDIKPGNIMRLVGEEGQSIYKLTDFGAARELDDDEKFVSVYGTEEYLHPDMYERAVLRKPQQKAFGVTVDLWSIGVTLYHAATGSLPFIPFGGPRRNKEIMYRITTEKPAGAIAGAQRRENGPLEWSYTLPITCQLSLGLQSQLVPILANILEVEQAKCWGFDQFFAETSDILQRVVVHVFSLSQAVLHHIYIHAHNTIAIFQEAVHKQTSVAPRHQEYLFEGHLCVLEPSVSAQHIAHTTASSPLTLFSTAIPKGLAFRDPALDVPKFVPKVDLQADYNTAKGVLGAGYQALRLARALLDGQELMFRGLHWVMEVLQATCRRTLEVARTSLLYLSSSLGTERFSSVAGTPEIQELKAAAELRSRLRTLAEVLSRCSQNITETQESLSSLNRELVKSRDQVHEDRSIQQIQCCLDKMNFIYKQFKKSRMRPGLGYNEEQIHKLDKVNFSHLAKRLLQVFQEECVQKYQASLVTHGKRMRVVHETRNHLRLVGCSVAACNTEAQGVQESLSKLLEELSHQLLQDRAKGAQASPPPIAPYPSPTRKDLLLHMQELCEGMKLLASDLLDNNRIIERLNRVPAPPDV
Conditions: at 1 µM.
With `CN1CCN(CCCNc2nc3ccc(Oc4ccc(NC(=O)Nc5cc(C(F)(F)F)ccc5F)cc4)cc3[nH]2)CC1`, the inhibition was -0.63%.

In the case of `NS(=O)(=O)c1ccc(N/N=C2\C(=O)Nc3ccc(-c4cnco4)cc32)cc1`, the inhibition amounted to 26.5%.

As for `O=C1Nc2ccccc2/C1=C/Nc1ccc(-n2cncn2)cc1`, the inhibition stood at 16.4%.

On to `Cc1nnc(-c2ccc(C)c(-c3ccc(C(=O)NCc4ccc(Cl)cc4)cc3)c2)o1`, for which the inhibition was determined as 5.13%.

Turning to `CN(C)CCCNc1nccc(-c2c(-c3ccc(F)cc3)nn3cc(C(F)(F)F)ccc23)n1`, the inhibition was found to be 1.28%.

Turning to `COc1ccc2ncn(-c3cc(O[C@H](C)c4ccccc4Cl)c(C(N)=O)s3)c2c1`, the inhibition came to 4.23%.

With `CCS(=O)(=O)c1ccc(OC)c(Nc2ncc(-c3cccc(-c4ccccc4F)c3)o2)c1`, the inhibition is 0.08%.

For `O=C(Nc1n[nH]c2cc(-c3ccccc3)ccc12)C1CC1`, the inhibition turned out to be 4.27%.

Consider `COc1ccc(-c2ccc3c(NC(=O)C4CC4)n[nH]c3n2)cc1`, for which the inhibition was -8.46%.

`COc1cc(Nc2ncc3c(C)nc(-c4cccc(C(F)(F)F)c4)n3n2)cc(OC)c1OC`: the inhibition worked out at 18.9%.

Consider `Cc1ccc(NC(=O)c2ccoc2)cc1-c1ccc(C(=O)NCC2CC2)cc1`, for which the inhibition amounted to 2.47%.

Turning to `Fc1ccc(-c2nc3n(c2-c2ccncc2)CCS3)cc1`, the inhibition amounted to 4.11%.

In the case of `NS(=O)(=O)c1ccc(N/N=C2\C(=O)Nc3ccc(C(=O)NCCCn4ccnc4)cc32)cc1`, the inhibition was 26.6%.

Regarding `CCN(CC)Cc1ccc(Nc2nccc(-c3cnn4ncccc34)n2)cc1`, the inhibition turned out to be 17.8%.

For the compound `NC(=O)c1cc(-c2ccc(F)cc2)cc(-c2ccncc2)c1N`, the inhibition was 3.16%.

For `Nc1nccc(-c2c(-c3ccc(F)cc3)ncn2C2CCC(O)CC2)n1` (stereo unspecified), the inhibition is -2.64%.
